Here are results for 54 molecules from ChEMBL document CHEMBL4513216, “Probing the Open Global Health Chemical Diversity Library for Multistage-Active Starting Points for Next-Generation Antimalarials” (ACS Infect Dis, 2020).

Out of some 69,000 compounds screened, about 8,600 (12%) showed an effect of 50% or more. This is one part of a sample in which strong results are shown more often than they occur.

The test has as its system Plasmodium berghei. The experiment in a line: Screen against P. berghei liver stage (PbLuc), transformed with Luciferase, at 10uM. Format: functional, HepG2. The conditions noted are these: tested at 10 uM.
With `Cc1cnn(CC2CN(Cc3cccc(OCC(N)=O)c3)CCO2)c1` (centres undefined), the INHIBITION came to -2.4%.

`CN(CC(=O)NS(=O)(=O)c1ccc(F)cc1)Cc1ccccc1`: the INHIBITION was found to be 50%.

For the molecule `CCc1nc(C)c(CN2CCOC(CCCC(C)C)C2)[nH]1` (centres undefined), the INHIBITION is reported as 68.9%.

On to `COCc1cn(CC2CCN(Cc3c(C)[nH]c4ccccc34)CC2)nn1`, for which the INHIBITION is given as 15.8%.

On to `CNC(=O)Cc1csc(NC(=O)C2CSCCC(=O)N2)n1` (centres undefined), for which the INHIBITION is 50.2%.

On to `COc1ccc(S(=O)(=O)NCCCc2ccc(N(C)C)cc2)cc1Cl`, for which the INHIBITION worked out at 41.9%.

As to `N#Cc1ccc(S(=O)(=O)NC(=O)C2CC2)c(C(F)(F)F)c1`, the INHIBITION is given as 54.9%.

Regarding `CC(C)c1nnsc1CNC(=O)C1CCN(C(=O)C2CC2)CC1`, the INHIBITION is recorded as 14.9%.

For the molecule `Cc1nc(C)n(C2CCCN(C(=O)COc3cccc(C#N)c3)C2)n1` (centres undefined), the INHIBITION was 22.3%.

Turning to `Cc1c(C(=O)NCCN2C(=O)CCC2=O)sc2ccc(F)cc12`, the INHIBITION is reported as -64.6%.

With `COCCn1ccnc1C1CCN(C(=O)CSc2nnc(C)o2)CC1`, the INHIBITION is on record as 7.24%.

For `Cc1ccc(C(=O)N2C[C@H](OCc3cccnc3)[C@H]3COC[C@H]32)cn1`, the INHIBITION was 25.3%.

In the case of `CC(O)c1cnn(-c2ccccc2)c1` (centres undefined), the INHIBITION is given as -6.04%.

In the case of `Cc1cccc2c1nc1n2[C@@H](CNC(=O)Cc2ccccc2)COC1`, the INHIBITION is given as -33.8%.

As to `CC(C)C[C@H](N)COc1cccc(F)c1Oc1ccccc1`, the INHIBITION was 48%.

Turning to `CCN(CC(=O)NC(C)C)C(=O)c1ccc(-c2ccsc2)nc1C`, the INHIBITION turned out to be 47%.

For the molecule `O=C(c1cccnc1O)N1CCN(CCc2cccs2)CC1`, the INHIBITION was 20.45%.

Take `O=C1CC(c2cccs2)Cc2nc(O)c(C(=O)N3CCCC3)cc21` (centres undefined): the INHIBITION was -60.7%.

In the case of `COc1ccc2c(c1)OCC(CNc1cc(N)nc(SC)n1)C2` (centres undefined), the INHIBITION came to 69.8%.

As for `Cc1n[nH]c(C)c1CCNC(=O)C1CCCN(Cc2ccco2)C1` (centres undefined), the INHIBITION is on record as -4.96%.

In the case of `CCCn1nnc(NCc2ccccc2OCc2ccc(Cl)cc2)n1`, the INHIBITION amounted to -36.8%.

As for `CCN(C)c1ccc(C(=O)NCCCc2ccccn2)cn1`, the INHIBITION turned out to be -17.9%.

Turning to `COCCn1cnc2ccc(NC(=O)c3c(C)noc3C)cc2c1=O`, the INHIBITION is reported as 35.7%.

On to `COCc1noc(CC2CN(c3ncnc4sc(C)c(C)c34)CCO2)n1` (centres undefined), for which the INHIBITION turned out to be -12.5%.

With `Cc1occc1C(=O)N1CCC2(CC1)CC(OCc1ccccn1)CO2` (centres undefined), the INHIBITION came out at 31.1%.

For the molecule `Cc1ccc(NC2CCCN(CCCc3ccccc3)C2)nn1` (centres undefined), the INHIBITION was 35.7%.

Turning to `CN(C)CCn1nc(C2CCN(Cc3ccccc3)C2)c2cccnc21` (centres undefined), the INHIBITION was 28.3%.

Take `Clc1cccc(C[C@@H]2NCCC[C@@H]2Nc2ccccc2)c1`: the INHIBITION is listed as 86.1%.

In the case of `CCC(C)N(Cc1ccsc1)C(=O)c1ccc(CO)cc1` (centres undefined), the INHIBITION stood at 2.7%.

Consider `Cn1ncc2c(N3CCC(CCO)CC3)nc(C(C)(C)C)nc21`, for which the INHIBITION is recorded as 22.9%.

Consider `CC(NCc1nnc2n1CCCC2)C(=O)N1CCc2sccc2C1` (centres undefined), for which the INHIBITION worked out at -21.9%.

With `COc1ccc2c(c1)C(C(=O)N(C)CCCc1cnn(C)c1)CC(=O)N2` (centres undefined), the INHIBITION was found to be 55.4%.

With `COc1c(CNC2CCOc3ccccc32)c(C(C)C)nn1C` (centres undefined), the INHIBITION worked out at 47.1%.

For `O=C(CN1CCCC1Cn1cccn1)NCCOc1cccc(F)c1` (centres undefined), the INHIBITION was 48.4%.

As for `CC(C)(C)C(O)CN1CCN(C(=O)c2ccc3c(c2)COC3)CC1` (centres undefined), the INHIBITION stood at 31.8%.

For `Cc1ccc(OCCCNC(=O)NC(C)c2nncn2C)cc1` (centres undefined), the INHIBITION is listed as 38.7%.

For `CCn1ncnc1CN1CCOC(Cc2cccc3ccccc23)C1` (centres undefined), the INHIBITION is on record as 44.3%.

`Cc1cc(CN(C)C(=O)c2cccc(N3CCCS3(=O)=O)c2)no1`: the INHIBITION amounted to 42%.

As to `CCS(=O)(=O)N1CCC2(CC1)CC[C@@]1(C(=O)N(C)C)CN(C)C[C@@H]21`, the INHIBITION was found to be -10.5%.

With `Cc1ccc(CNc2ccc(N3CCC(CO)CC3)cn2)o1`, the INHIBITION turned out to be 14.1%.

Take `Cn1cc(C[C@H]2[C@H](N3CCOCC3)CCN2C(=O)c2ccc[nH]2)cn1`: the INHIBITION amounted to 55.5%.

In the case of `O=C1Nc2ccccc2/C1=C1\CCCCCN1`, the INHIBITION is reported as -2.09%.

`Cc1nn(C)cc1C1CC(=O)Nc2c1cnn2C(C)(C)C` (centres undefined): the INHIBITION is -16.5%.

In the case of `CN(C)C(=O)N1CCN(c2ccc(Cl)nn2)C(=O)C1`, the INHIBITION is 16.8%.

`NC(=O)c1ccc(OCCCN2C[C@H](C3CC3)[C@@H](N)C2)cc1`: the INHIBITION was -13.4%.

`CC(C)c1cc(C2CCN(C(=O)Cn3cnc4ccccc43)CC2)[nH]n1`: the INHIBITION stood at 86.6%.

Turning to `CN(Cc1ccn[nH]1)Cc1c[nH]nc1-c1ccc(F)cc1`, the INHIBITION turned out to be 77.2%.

As to `COc1ccc(-c2cc(C(=O)NCCn3ccnc3)n(C)n2)cc1`, the INHIBITION is on record as -5.8%.

For the molecule `N#Cc1ccc(C(=O)N2CC[C@H]3[C@@H]2CCC(=O)N3c2ccccc2)cc1`, the INHIBITION is 43.8%.

Take `CC(C)N1CCC(c2n[nH]cc2-c2ccnc(N)c2)C1` (centres undefined): the INHIBITION is 26.5%.

With `COc1c(CNC2CCc3ccccc32)c(C)nn1C` (centres undefined), the INHIBITION was determined as -63.3%.

As to `FC(F)(F)c1cc(C2CCCN(c3ncccn3)C2)n2ccnc2n1` (centres undefined), the INHIBITION is 7.43%.

As for `Cc1nc2c(C)cccc2cc1C(=O)N1CCC2(CCNCC2)CC1`, the INHIBITION is listed as 47.7%.

On to `OCCN1CCN(CCOCC(F)(F)F)CC1`, for which the INHIBITION was 28.3%.
